# Bioassay records as filed in PubChem BioAssay.
# PLK1 PBD inh – qHTS for Inhibitors of PLK1-PDB (polo-like kinase 1 - polo-box domain): Primary Screen; Plk1 PBD binding of FITC phosphopeptide, fluorescence polarization; Potency, µM, for inactives: max response, negative = inhibition, actives largely listed as inhibitors; Serine/threonine-protein kinase PLK1 (Homo sapiens), P53350; 2.8% of 360,000 active; AID 720504, 2013; further: series mostly up to about 57 µM; on the % scale 0 is the no-effect control and ±100 the full control effect; nearly all actives have a fitted effect of over 65% in size
# 12-LOX inh – Primary qHTS assay for inhibitors of human arachidonate 12S-lipoxygenase (ALOX12): Round 2; Polyunsaturated fatty acid lipoxygenase ALOX12 (Homo sapiens), P18054; purified 12hLO, xylenol orange hydroperoxide absorbance; Potency, µM (top dose mostly 108 µM), without a hit: at the top dose activity change, negative = inhibition, hits mostly inhibitors; 1.1% of 580,000 active; AID 1671190, 2021; further: on the % scale 0 is the no-effect control and ±100 the full control effect
#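 Purified human 12hLO at 150 nM in 25 mM Hepes, 0.01% Triton X-100, pH 7.0, preincubated 15 min at room temperature with compound. Reaction started with 40 uM arachidonic acid, 30 min at room temperature. Hydroperoxide measured by Fe-xylenol orange, 573/405 nm absorbance ratio.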
# HP1b binding inh – HTS for Inhibitors of HP1-beta Chromodomain Interactions with Methylated Histone Tails; Chromobox protein homolog 1 (Homo sapiens), P83916; 0.56% of 390,000 active; Potency, µM (titrated, usually from 114 µM), without a hit: at the top dose activity change, negative = inhibition, most hits filed as inhibitors; AID 540317, 2011; AlphaScreen HP1-beta / biotin-H3K9me3 peptide binding; further: nearly all actives have a fitted effect of over 70% in size
# Target sequence (P83916 whole entry, looked up): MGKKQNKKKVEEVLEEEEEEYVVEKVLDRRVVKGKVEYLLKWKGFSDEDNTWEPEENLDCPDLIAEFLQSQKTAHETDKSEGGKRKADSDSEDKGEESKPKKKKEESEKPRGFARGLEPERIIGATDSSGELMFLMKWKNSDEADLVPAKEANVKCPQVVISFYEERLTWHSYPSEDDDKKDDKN
#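 Compound inhibition of the preformed complex between 50 nM HP1-beta and 50 nM biotinylated H3K9me3 peptide was read by AlphaScreen. Buffer was PBS pH 7.4 with 0.01% Tween-20. Incubations ran 30 min at room temperature, with 10 ug/mL donor/acceptor beads.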
# JMJD2A Tudor inh – qHTS Assay for Inhibitors of JMJD2A-Tudor Domain | Lysine-specific demethylase 4A (Homo sapiens), O75164 | AlphaScreen JMJD2A-Tudor / H3K4me3 peptide binding | Potency, µM (highest dose often 114 µM), for the others: top-dose activity change, negative = inhibition, most hits filed as inhibitors | 4.4% of 390,000 active | AID 504339, 2011; further: on the % scale 0 is the no-effect control and ±100 the full control effect; nearly all actives have a fitted effect of over 50% in size
# BAZ2B block – qHTS Assay for Inhibitors of BAZ2B | AlphaScreen BAZ2B-H3K14Ac peptide displacement | Potency, µM (doses to about 114 µM), without a hit: at the top dose activity change, negative = inhibition, actives largely listed as inhibitors | 4.4% of 360,000 active; further: on the % scale 0 is the no-effect control and ±100 the full control effect; nearly all actives have a fitted effect of over 60% in size
#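 AlphaScreen displacement of biotin-H3(5-23)K14Ac peptide (50 nM final) from BAZ2B (50 nM final) in PBS pH 7.4, 0.01% Tween-20; complex preformed 30 min RT, then compounds (top 110 uM) 30 min RT, beads 20 min dark.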
# G9a block – qHTS Assay for Inhibitors of Histone Lysine Methyltransferase G9a; Histone-lysine N-methyltransferase EHMT2 (Homo sapiens), Q96KQ7; G9a H3K9 monomethylation, AlphaScreen, 2 h; Potency, µM (titrated, usually from 102 µM), for the others: top-dose activity, negative = inhibition, actives largely listed as inhibitors; 8.8% of 350,000 active; AID 504332, 2011; further: on the % scale 0 is the no-effect control and ±100 the full control effect; nearly all actives have a fitted effect of over 75% in size
# Target sequence (Q96KQ7 913-1193 limits assumed): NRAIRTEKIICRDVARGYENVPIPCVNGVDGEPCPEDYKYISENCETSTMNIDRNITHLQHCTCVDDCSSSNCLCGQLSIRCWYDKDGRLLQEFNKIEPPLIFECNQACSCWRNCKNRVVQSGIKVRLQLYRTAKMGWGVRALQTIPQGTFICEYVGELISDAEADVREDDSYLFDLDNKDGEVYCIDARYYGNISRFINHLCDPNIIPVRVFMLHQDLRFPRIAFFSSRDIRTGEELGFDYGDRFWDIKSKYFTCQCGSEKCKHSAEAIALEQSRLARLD
#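 Quantitative HTS format: methyltransferase activity on a biotin-tagged H3K9 peptide is measured by AlphaScreen, using a rabbit anti-monomethyl-H3K9 antibody with streptavidin donor and anti-IgG acceptor beads. Final levels are 20 nM enzyme, 500 nM peptide, 20 uM SAM; 2 h RT.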
# The depositor's hits bear a star; i = inactive; u = inconclusive; x = not tested or not shown; ! = not confirmed by another sample; [ ] = remark or other dose. Hits are enriched below; roughly 9% of the tested compounds scored in any of these assays. The call rests on the fitted dose curve; in most records, active means well fitted curve in the direction sought with a large enough effect; inconclusive means small, poorly fitted or top-dose-only effect, or another doubt; inactive means no such curve, though single readings can be large; an effect the other way counts as inactive or inconclusive. Potency means the concentration at half of the fitted maximal effect.
SMILES,PLK1 PBD inh,12-LOX inh,HP1b binding inh,JMJD2A Tudor inh,BAZ2B block,G9a block
CN(C)S(=O)(=O)c1ccc(C(=O)Nc2ccccc2SCCC#N)cc1,-27%,u,9%,-12%,x,5µM*
CO[C@H]1C([C@@]2(C)O[C@@H]2CC=C(C)C)[C@]2(CC[C@H]1OC(=O)/C=C/C=C/C=C/C=C/C(=O)O)CO2 (stereo partly drawn),x,x,x,x,x,22µM*
CCc1nnc(NS(=O)(=O)c2ccc(NC(=S)NC(=O)/C=C/c3ccc([N+](=O)[O-])cc3)cc2)s1,-11%,u,42%,3%,u,35µM*
CCCC(=O)Nc1sc2c(c1C(=O)OCC)CC(C)(C)OC2,-3%,-5%,17%,-11%,-5%,-9%[12.7 µM]
Nc1ccc(Cc2nc3cc4ccccc4cc3[nH]2)cc1,1%,1%,5%,u,-36%,-22%[59 µM]
CC(=O)C1=C(O)C(=O)N(CCO)C1c1ccccc1 (stereo not drawn),-11%,-16%,17%,-17%,u,u
Oc1c(Cl)cc(Cl)cc1/C=N/c1nccs1,34µM*,21%,16%,-18%,-2%,8.9µM*
N#CN=C1SCCS1,3.4µM*,1%,-8%,u,-3%,u
Cc1cc(C(=O)N/N=C/c2ccc(-c3cccc([N+](=O)[O-])c3)o2)n[nH]1,-13%,-2%,33%,-17%,-18%,-8%
c1ccc(-c2cc3nc(NCC4CC4)nc(NCC4CCCCC4)c3s2)cc1,-4%,u,x,x,x,x
CC(=O)C1=C(C)NC(SCC(N)=O)=C(C#N)C1c1cccs1 (stereo not drawn),-5%,0%,19%,-14%,-4%,u
CCc1nnc(NC(=O)c2csc3c2CCC(C)C3)s1 (stereo not drawn),x,x,x,x,-14%,11%
Nc1ccc(-c2c3ccc(=O)cc-3oc3cc(O)ccc23)cc1C(=O)O,13µM*,0%,u,u,u,45µM*
CCc1ccc(S(=O)(=O)/N=C2\C=C(Nc3ccc(O)cc3)C(=O)c3ccccc32)cc1,u,x,10µM*,7.1µM*,8.9µM*,7.1µM*
Nc1nc(Cl)nc2c1ncn2[C@@H]1O[C@H](CO)[C@@H](O)[C@H]1O,-8%,-3%,25%,-8%,9%,12%[59 µM]
O=C(N/N=C/c1ccccn1)c1cc(Br)ccc1O,-4%,-7%,43%,-27%,2%,-7%
Cn1c(=O)c2c(nc(CN3CCc4ccccc4C3)n2Cc2cccc(Cl)c2)n(C)c1=O,-21%,u,43%,-27%,-1%,8.9µM*
COc1ccc(-n2c(Cc3cccn3C)nnc2SCC(=O)N2CCCc3ccccc32)cc1,-8%,20%,-13%,u,u,45µM*
CCN(CC)c1ccc(NC(=O)COC(=O)CSc2ccc(Br)cc2C)cc1,-14%,u,16µM*,18µM*,10µM*,8.9µM*
COc1cccc(CN2CCc3[nH]c(=S)[nH]c(=O)c3C2)c1,-7%,u,47%,-15%,-13%,45µM*
Cn1c(N)c(C(=O)COC(=O)CSc2cccc3cccc(Cl)c23)c(=O)n(C)c1=O,27µM*,1%,-11%,50µM*,u,x
Cc1ccc(C(=O)C2=C(O)C(=O)N(c3ncccn3)C2c2ccc(Br)cc2)o1 (stereo not drawn),-16%,x,28%,-12%,-26%,u
CC1CCN(S(=O)(=O)c2ccc3c(c2)C(Cl)(Cl)C(=O)N3)CC1,u,40µM*,x,x,x,x
Cc1ccc(CCNS(=O)(=O)c2ccc3c(c2)C(C)(C)C(=O)N3C)cc1,5%,-6%,61%,-7%,-32%,-5%
N#Cc1ccc(C(=O)N(Cc2ccccc2)c2ccccc2)cc1,-10%,0%,-5%,-4%,16%,8%
SMILES,PLK1 PBD inh,12-LOX inh,HP1b binding inh,JMJD2A Tudor inh,BAZ2B block,G9a block
CCOC(=O)c1nc2ccccc2nc1Nc1cccc(OC)c1,x,-28%,x,x,x,x
CCOc1ccccc1C(=O)NCC(=O)NCC1CCCCC1,-8%,12%,23%,-4%,3%,6%
CN1c2ccsc2/C(=N/Nc2ccccc2)CS1(=O)=O,u,u,u,56µM*,u,25µM*
CC1CCN(C(c2ccc(N(C)C)cc2)c2nnnn2Cc2ccc(F)cc2)CC1 (stereo not drawn),2%,-13%,u,u,13µM*,-5%[0.501 µM]
CSC1=NC2(CCCCC2)C2=C(CCCC2)N1,-11%,u,25%,-14%,13%,45µM*
CC1CN(C(=O)/C(=C/c2ccco2)NC(=O)c2ccccc2)CC(C)O1 (stereo not drawn),-4%,-21%,0%,-11%,-3%,35µM*
Cc1ccc(C(C(=O)NC2CCCC2)N(C(=O)c2csnn2)C2CC2)cc1 (stereo not drawn),-15%,29%,23%,-3%,5%,26%
CN(C(=O)COC(=O)Cn1c(C(F)(F)F)nc2ccccc21)c1c(N)n(Cc2ccccc2)c(=O)[nH]c1=O,-7%,-7%,18%,-1%,-4%,x
COc1ccc(-c2cc3ccccc3[nH]2)cc1,-8%,u,u,7.1µM*,-21%,x
Cc1ccc(S(=O)(=O)N2CCCCC2)cc1NC(=O)Cc1c[nH]c2ccccc12,6%,-14%,-4%,u,-6%,-5%[59 µM]
C[C@@H](O)C1NC(=O)[C@H](CCCCN)NC(=O)c2cc([N+](=O)[O-])cc(I)c2OCC[C@@H](C(N)=O)NC1=O (stereo partly drawn),-11%,u,-9%,56µM*,u,8.9µM*
CC(=O)Nc1ccc(S(=O)(=O)Nc2nc3ccccc3nc2Nc2ccccc2C)cc1,x,-18%,x,x,x,x
O=[N+]([O-])c1cccc(/C=N/Nc2ccccn2)c1,-7%,-3%,21%,-17%,-16%,-7%
CC(C)n1nnnc1C1c2ccccc2C(=O)N1Cc1cccs1 (stereo not drawn),-6%,-3%,x,x,x,x
COc1ccc(-c2[nH]ncc2N=Nc2ccccc2)cc1,-10%,-29%,u,28µM*,35µM*,50µM*
C#CCN1C=CC(=O)[C@@H](OC(=O)Nc2ccc(Br)cc2)[C@H]1c1ccccc1Br,-5%,u,50%,-21%,x,x
COc1ccc(S(=O)(=O)N2CCC(c3nnc(-c4ccccc4C)o3)CC2)c(OC)c1,x,6%,33%,-13%,-19%,8.9µM*
Cc1ccc(S(=O)(=O)N(Cc2ccccc2)Cc2ccco2)cc1,-9%,-26%,73%,5%,43%,22%[0.0925 µM]
